# Assay outcomes from PubChem.
# UHRF1 binding = UHRF1 methylated DNA binding inhibitors, primary screen, counter-screen for MBD2 inhibitor project, biochemical, TR-FRET, human UHRF1, single concentration; hit rate 0.75% among 370,000; UHRF1 binding to methylated oligo; inhibition, % at 4.4 µM; AID 687016, 2013; in the data active = inhibition above about 21%;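 note: UHRF1 SRA domain binding a hemimethylated CpG hairpin DNA probe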
# LEDGF integ inh = blockers of LEDGF/p75-dependent integrase strand transfer – biochemical, TR-FRET, high throughput, primary screen; inhibition, % at 3.7 µM; hit rate 0.64% among 370,000; HIV-1 integrase (with human LEDGF/p75); TR-FRET IN-LEDGF/p75 DNA integration, Eu/Cy5;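 active = inhibition above the screen-wide mean plus 3 SD, cut at about 13% in these data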;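 note: signal is the Cy5 over europium emission ratio at 671 and 618 nm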
# Neddylation inh = inhibitors of cullin neddylation, primary screen, biochemical, TR-FRET, uHTS, NAE and Ubc12; NEDD8-conjugating enzyme Ubc12 (Homo sapiens) + NEDD8-activating enzyme E1 regulatory …; calls only at 25 µM; hit rate 0.58% among 360,000; AID 651699, 2012; in the data active = inhibition above about 36%
# Rin1 Abl inh = inhibitors of Rin1-Abl protein binding, primary screen, biochemical, TR-FRET; hit rate 0.4% among 360,000; inhibition, % at 7.35 µM; Tyrosine-protein kinase ABL1 (Homo sapiens) + Ras and Rab interactor 1 (Homo sapiens), …; in the data active = inhibition above about 5%, passing the limit was not always enough
# MBD2 inh = inhibitors of MBD2 binding to methylated DNA, primary screen, biochemical, TR-FRET, DNA-binding domain, human | MBD2 binding to methylated oligonucleotide | AID 686964, 2013 | inhibition, % at 4.4 µM | hit rate 0.31% among 370,000; in the data active = inhibition above about 13%
# KLK7 zymogen act = proKLK7 zymogen activators, primary screen, biochemical, fluorescence intensity; Kallikrein-7 (Homo sapiens), P49862; purified proKLK7, EDANS-DABCYL substrate fluorescence; 100% is mature enzyme control, 0% vehicle; activation, % at 7 µM; hit rate 0.9% among 370,000;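 active = activation above the mean of all tested compounds plus 3 SD, computed per campaign excluding outliers beyond control limits, cut at about 13% in these data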
# Target sequence (P49862 whole entry, looked up): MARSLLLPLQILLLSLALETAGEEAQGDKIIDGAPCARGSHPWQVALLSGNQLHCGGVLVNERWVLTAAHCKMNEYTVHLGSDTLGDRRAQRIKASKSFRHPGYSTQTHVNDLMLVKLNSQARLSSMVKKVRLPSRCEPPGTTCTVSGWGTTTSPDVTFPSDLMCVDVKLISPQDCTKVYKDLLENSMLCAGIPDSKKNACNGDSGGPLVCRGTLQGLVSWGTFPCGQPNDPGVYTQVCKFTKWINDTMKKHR
# A number is an active result; i = inactive; nt = no result given; + = active, no number. This is a sample that favours compounds with a hit; in the whole collection about 3.1% have one here.
SMILES,UHRF1 binding,LEDGF integ inh,Neddylation inh,Rin1 Abl inh,MBD2 inh,KLK7 zymogen act
O=C(CCc1nnc2ccc(NCc3ccco3)nn12)N1CCN(c2ccc(F)cc2)CC1,i,i,i,i,i,i
CC(=Nc1ccc(C)cc1C)c1sc2ccccc2c1O,i,i,+,i,i,i
CCCCNC(=O)CN1C(=O)c2cccc(N)c2C1=O,i,i,nt,i,i,i
CC(C)Cn1c(=O)c2ccccc2n2c(CCC(=O)O)nnc12,i,i,i,i,i,i
CC(C(=O)OCC(=O)Nc1ccc2c(c1)OCO2)N1C(=O)c2ccccc2C1=O (stereo not drawn),i,i,i,i,34,i
COc1cc(NC(=O)[C@H]2O[C@@H](n3ccc(N)nc3=O)[C@H](O)[C@@H]2O)cc(OC)c1OC,43,i,i,i,i,i
COc1c2occc2c(OC)c2c(=O)cc(C)oc12,i,i,i,i,i,i
Cc1ccc(C(=O)n2ccc3ccc(-c4ccc5ccn(Cc6ccc(C#N)cc6)c5c4)cc32)cc1,i,i,nt,nt,i,i
CC(CCc1ccccc1)NC(=O)CN1CCN(Cc2ccccc2)C1=O (stereo not drawn),i,i,i,i,i,i
CCOc1ccc(-n2cc(-c3ccccc3)c3c(SC(C)C(=O)OC)ncnc32)cc1 (stereo not drawn),22,i,i,i,i,i
CCN(CC)CCNC(=O)c1cc2c(-c3ccc(Cl)cc3)nn(C)c2s1,i,i,nt,i,i,17
CC1CCC(NC(=O)c2ccc(COc3ccccc3)o2)CC1 (stereo not drawn),i,i,i,i,i,i
CCCC(=O)Nc1cc(-c2cn3cccnc3n2)ccc1OC,i,i,i,i,i,i
COC(=O)C1CCN(C(=O)/C(C)=C\c2ccccc2)CC1,i,i,i,i,i,i
Cc1ccc(-n2nc(C)cc2NC(=O)CC#N)cc1,i,i,i,i,i,i
CN(C)S(=O)(=O)N1CCc2ccc(NC(=O)c3ccc(C(F)(F)F)cc3)cc2C1,i,i,i,i,i,i
Cc1cccc(C)c1-n1nnnc1C1(C)CCC(=O)N1c1ccc(N2CCOCC2)cc1 (stereo not drawn),22.6,i,i,nt,i,i
CC(C)C[C@H]1CN(CCCC[C@@H]2CNC(=O)C(=O)N2CC2CCCCC2)C(=O)C(=O)N1CCc1ccccc1,21,i,i,nt,i,i
C#Cc1ccc(NC(=O)C2(C)CCN2C(=O)CC(c2ccccc2)c2ccccc2)cc1 (stereo not drawn),i,i,i,i,i,i
O=C(NNC(=O)c1cccs1)c1ccc([N+](=O)[O-])cc1,21,i,nt,nt,i,i
O=C1OCCN1C(=O)[C@H]1[C@H](c2ccc(F)cc2)C(c2ccc(F)cc2)=NN1c1ccc(Br)cc1,nt,nt,nt,i,nt,nt
COCCn1c(SCc2ccc(C(=O)OC)o2)nnc1-c1c[nH]c2ccccc12,i,i,i,10.6,i,i
CCOC(=O)c1cc2cc3ccccc3cc2[nH]1,i,i,+,i,i,i
CCCCCNCC(=O)Nc1cc(C(F)(F)F)ccc1OCCOC,48,i,i,i,i,i
CCn1c(C(=O)Nc2ccsc2C(=O)OC)cc2sc(Cl)cc21,i,i,i,i,i,i
SMILES,UHRF1 binding,LEDGF integ inh,Neddylation inh,Rin1 Abl inh,MBD2 inh,KLK7 zymogen act
COc1cc(OC)c(NC(=S)NCc2ccccc2)cc1Cl,65,i,i,i,i,i
COc1ccc(C(C)(O)c2nc(-c3ccc4ccccc4c3)cs2)cc1 (stereo not drawn),34,i,i,i,i,i
Cc1ccc(C(=O)N(c2c(C)n(C)n(-c3ccccc3)c2=O)C(C)C)cc1,nt,nt,i,i,nt,nt
CC(=O)NCCNc1nc2cc(-c3ccccc3CO)sc2c(=O)n1C,i,i,i,i,i,i
CCN(C[C@H]1N[C@@](CC)(C(=O)OC)[C@H]2C(=O)N(C)C(=O)[C@@H]12)C(=O)Nc1ccc(C(F)(F)F)cc1,i,i,i,i,i,i
O=C(COC(=O)C1CCN(S(=O)(=O)c2ccccc2)CC1)NC(=O)c1ccc(OC(F)F)cc1,26,i,i,i,i,i
C=CCN=C1NC(c2ccc(Cl)cc2)C(C(=O)OC)=C(C)N1Cc1ccccc1C(F)(F)F (stereo not drawn),i,i,nt,nt,i,i
COc1cc2c(C(F)(F)F)c(-c3ccsc3)oc(=O)c2cc1OC,21,i,i,i,i,i
Cc1cc(SCc2ccc(Br)cc2)nc(=O)[nH]1,i,i,i,i,i,i
O=C(Nc1ccc(-c2nc3ncccc3o2)cc1)c1ccc([N+](=O)[O-])o1,40,i,i,i,i,i
CC(=O)N1CCN(c2ccc(N3CCN(C(C)=O)[C@@H](C)C3)c(C)c2)[C@H](C)C1,i,i,nt,nt,i,i
Cn1nc(CC(=O)NC2CCCCCCCCCCC2)c2ccccc2c1=O,i,i,i,i,i,i
Cc1cc2[nH]c(=O)c(=O)[nH]c2cc1S(=O)(=O)NCC(C)c1ccccc1 (stereo not drawn),i,i,nt,i,i,i
O=C(CSc1nnc(Cn2c(=O)sc3ccccc32)n1-c1ccccc1)N1CCCC1,i,i,i,i,i,i
Cc1ccc(N2CC(C(=O)Nc3nc4ccc(S(C)(=O)=O)cc4s3)CC2=O)cc1 (stereo not drawn),i,i,i,i,i,i
O=C(COc1ccc(Cl)cc1)OCc1ccc(Cl)cc1,40,i,i,i,i,i
O=C(NCC1OCCc2ccccc21)c1ccc(NC(=O)c2ccccc2Cl)cc1 (stereo not drawn),21.0,i,i,i,i,i
CN1CCN(C(=O)/C(=C/c2ccccc2Cl)NC(=O)c2ccccc2)CC1,i,45,i,i,i,i
Cn1cc([C@@H]2C[C@H]3CN(Cc4cccc(Cl)c4)C(=O)[C@]34CCCN24)c2ccccc21,i,i,i,i,i,i
COCCNC(=O)COC(=O)c1cccnc1SC,27.2,i,i,i,i,i
CCN(CC)S(=O)(=O)c1ccc(S(=O)(=O)NCc2cccs2)cc1,i,i,i,i,i,i
Cc1cc(C)cc(C(=O)NCCn2cc(SCC(=O)N3CCOCC3)c3ccccc32)c1,38,i,i,i,i,i
CC1(c2nc3ccccc3[nH]2)CCCC2=Nc3ccccc3CN21 (stereo not drawn),i,i,i,nt,i,i
O=C(NC1CCSc2ccccc21)c1ccc([N+](=O)[O-])cc1 (stereo not drawn),i,i,i,i,i,i
CC(O)CCC(=O)NNC1CC(=O)N(c2ccccc2)C1=O (stereo not drawn),i,i,i,i,i,i
O=C(CSC1=NNC(c2ccccn2)S1)Nc1ccc(C(F)(F)F)cc1 (stereo not drawn),i,i,i,i,i,i
Clc1ccc2nc(-c3cccc(Br)c3)c(Cc3ccccc3)n2c1,21,i,i,i,i,i
CC(C)(C)C(=O)Cn1ncc(N2CCOCC2)c(Br)c1=O,i,i,i,i,i,i
